# Assay outcomes: PubChem, several laboratories
# ABHD5 PLIN5 PPI = blocks binding of human ABHD5 to perilipin-5; Q00G26+Q8WTS1; Split G. princeps luciferase complementation, luminescence, 4 h; inhibition, % at 4 µM; hit rate 0.78% among 360,000; AID 602281;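 active = inhibition above the mean inhibition across every tested compound plus 3 SD, cut at about 22% in these data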
# Rce1 inh = inhibitors of yeast Ras-converting enzyme; calls only; hit rate 0.27% among 290,000; Q03530; yeast membranes, quenched prenylated peptide cleavage fluorescence;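 active = fall in fluorescence gain of 50% or more versus controls, with final raw signal at or below 3038400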
# Target sequence (Q03530 whole entry, looked up): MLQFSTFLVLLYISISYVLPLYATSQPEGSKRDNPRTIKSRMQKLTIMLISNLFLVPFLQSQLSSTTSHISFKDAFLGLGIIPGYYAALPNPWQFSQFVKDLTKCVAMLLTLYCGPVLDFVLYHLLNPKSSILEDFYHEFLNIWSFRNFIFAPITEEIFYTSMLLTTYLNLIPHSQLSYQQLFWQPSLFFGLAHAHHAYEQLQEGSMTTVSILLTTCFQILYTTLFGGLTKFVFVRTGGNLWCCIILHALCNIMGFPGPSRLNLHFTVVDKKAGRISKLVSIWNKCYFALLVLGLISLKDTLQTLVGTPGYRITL
# Exocytosis inh = lytic granule exocytosis inhibition. hit rate 0.66% among 360,000. inhibition, % at 10 µM. TALL-104 LAMP-1 surface exposure, flow cytometry; cells stimulated with thapsigargin and PMA;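 active = inhibition above about 55%, limit read from the data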
# M18AAP inhibitor = PfM18AAP enzyme inhibition | recombinant PfM18AAP, H-Glu-NHMec fluorogenic cleavage | inhibition, % at 7.35 µM | hit rate 1.2% among 290,000;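 active = inhibition above the campaign mean inhibition over all tested compounds plus 3 SD, cut at about 28% in these data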
# Platelet DG rel = modulates dense granule release in human platelets; human platelet-rich plasma, SFLLRN dense granule ATP release, luminescence; AID 1663; inhibition, %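 (compounds screened at 7.5 µM in platelet-rich plasma)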; hit rate 0.22% among 300,000;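 active = mean replicate score, as percent of positive control, at or above 50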
# Exocytosis CP01 = lytic granule exocytosis inhibition | TALL-104 cells, LAMP-1 externalization, flow cytometry; stimulated with PMA plus thapsigargin | hit rate 11% among 1,500 | shares compounds with Exocytosis inh | AID 651954 | inhibition, % at 10 µM; in the data active = inhibition above about 60%
# Numbers stand for hits; n = inactive; x = not tested or not shown. Sampled rows, rich in hits. Any-hit rate of the full collection: about 2.6%.
SMILES,ABHD5 PLIN5 PPI,Rce1 inh,Exocytosis inh,M18AAP inhibitor,Platelet DG rel,Exocytosis CP01
N/C(Cn1cncn1)=N\OC(=O)c1ccc(Cl)cc1,n,n,n,n,n,x
CC#CC(=O)N1CCCC(Cc2cccc(OC)c2)(C(=O)OCC)C1 (stereo not given),n,n,n,n,n,x
CN(C)CCNC(=O)c1c(NC(=O)c2ccccc2)sc2c1CCCC2,n,n,n,n,n,x
COc1ccc(S(=O)(=O)Nc2ccc(O)c3ccccc23)cc1,n,n,87,n,n,n
CC(C)(C)C1CCC(=O)N(CCOc2ccccc2)CC1 (stereo not given),n,n,67.1,n,n,n
C#CC(=O)CCC1CCCN1C(=O)OC(C)(C)C (stereo not given),n,x,n,x,x,x
Cc1cccc(Oc2sc(C(=O)c3ccccc3)c(N)c2C#N)c1C,n,n,65.6,n,n,n
COCCCNC(=O)c1nc2ccccc2c(=O)n1NC(=O)Nc1c(Cl)cccc1Cl,n,n,n,n,n,x
CCN(CC)CCNC(=O)c1ccc(NC(=O)c2cn(-c3ccc(F)cc3)nc2-c2cccc(OC)c2)cc1,n,x,n,n,n,x
OC(CNCC(c1ccc(Cl)cc1Cl)c1c[nH]c2ccccc12)c1ccccc1 (stereo not given),n,n,100,n,n,88
COc1ccccc1C(=O)Nc1c2c(nn1-c1cccc(C)c1C)CS(=O)(=O)C2,n,n,70.7,n,n,n
CCOC(=O)Cn1c(=N)n(CCOc2cccc(C)c2)c2ccccc21,n,x,n,n,x,x
CSc1ccccc1NC(=O)CN(C)C(=O)CCc1c[nH]c2ccccc12,n,n,62.5,n,n,n
CCn1c2c(c3cc(Br)ccc31)CCC/C2=N\O,n,n,n,n,n,x
CN(C)CCC(=O)c1ccc2c(c1)OCO2,n,n,102,n,n,103
Oc1ccccc1/C=N/Nc1nccnc1Cl,n,n,n,n,n,x
COc1ccccc1CCC(=O)NCCCn1ccc2ccccc21,n,n,71.5,n,n,n
COCCNc1nc(NCc2cccc(OC)c2)c2sc(-c3ccccc3)cc2n1,n,x,76,x,x,99
Cc1ccc2nc(-c3ccc(NC(=O)Cc4cccs4)cc3)[nH]c2c1,n,n,68.0,n,n,n
O=C(Oc1ccc2c(c1)OCO2)C12CC3CC(CC(C3)C1)C2,n,n,n,n,n,x
O=C(Nc1cccc2cccnc12)c1ccccc1Cl,n,n,n,x,n,x
Cc1ccc(NC(=O)CC2SC3=NCCCN3C2=O)c(C)c1 (stereo not given),n,n,67,n,n,n
CCN(CC)C(=O)C12C(=O)Oc3ccccc3C1C2(C)C(=O)c1ccc(F)cc1 (stereo not given),n,n,n,n,x,x
Cc1ccc(-n2nc3c(N4CCC(C(=O)NCc5cccc(F)c5)CC4)nnc(C)c3c2C)cc1,n,n,59.0,n,n,n
CN(C)CCSc1nc(-c2ccccc2)nc2c1CCC2,n,n,n,n,n,x
SMILES,ABHD5 PLIN5 PPI,Rce1 inh,Exocytosis inh,M18AAP inhibitor,Platelet DG rel,Exocytosis CP01
CCOC(=O)C1=C(COC(=O)CNC(=O)c2cccc(C)c2)NC(=O)NC1C (stereo not given),n,n,n,x,n,x
COC(=O)/C=C1\S/C(=N\N=C\CC(=O)OC)NC1=O,n,n,n,n,n,x
CCOC(=O)C1(CCOc2ccccc2)CCN(Cc2ccc(OC)c(COC)c2)CC1,n,n,73.6,n,n,n
Cc1cccc(NS(=O)(=O)c2cccc(C(=O)N3CC(C)OC(C)C3)c2)c1 (stereo not given),n,n,n,x,n,x
c1ccc(-c2nc(NC3CCCC3)c3ccccc3n2)cc1,n,n,57.4,n,n,n
CCOc1ccc2nc(NC(=O)COC)sc2c1,n,n,n,n,n,x
CCc1ccc(/C=C2/Sc3ccccc3N(CC(=O)NCCCN3CCOCC3)C2=O)cc1,n,n,66,n,n,63
COc1ccc(C(=O)C2CCCN(C(=O)c3ccccc3C(C)=O)C2)cc1F (stereo not given),n,n,n,n,n,x
COc1ccc(N2CCOCC2)c(NC(=O)c2cc3ccccc3o2)c1,n,n,75,n,n,n
COc1ccc(Cl)cc1Nc1cc(C)nc2ccccc12,n,n,76,x,n,n
CCCS(=O)(=O)NC(=O)C1(C)CCN(C(=O)COc2ccc(Cl)cc2Cl)C1 (stereo not given),n,x,61,x,x,n
c1ccc2c(N3CCCC3)nc(-c3ccncc3)nc2c1,n,n,60.5,n,n,n
COc1cc(/C=N/Nc2ncc(C(F)(F)F)cc2Cl)cc(OC)c1OC,n,n,n,n,n,x
CCN1CCN(CCNC(=O)c2ccc(/C=C3/Sc4ccccc4N(Cc4cccc(Cl)c4)C3=O)cc2)CC1,22,n,79,n,n,n
COc1cc2cc(NC(C)=O)cc(NCc3ccccc3)c2cc1OC,n,n,n,n,n,x
CCCCCCC1CC(/C(C)=N\NC(N)=O)OC1=O (stereo not given),n,n,n,n,n,x
COC(=O)c1cc(NC(=O)C(C)c2ccc(CC(C)C)cc2)ccc1O (stereo not given),n,x,n,n,n,x
COc1ccc(F)cc1-c1cc(C(=O)NCc2ccc(C(F)(F)F)cc2)[nH]n1,n,x,73,x,x,n
O=C(c1ccccc1F)N1CCN(S(=O)(=O)c2ccc(S(=O)(=O)N3CCCCCC3)cc2)CC1,n,n,n,n,n,x
CC(C)(C)CC(C)(C)N=C1Nc2cc(Cl)c(Cl)cc2NC12C[C@H]1CCC(=O)N3CC[C@@H](C2)[C@@H]13 (stereo not given in full),n,x,75.7,x,x,n
Clc1cccc(Cc2c(-c3ccco3)nc3c4ccccc4ccn23)c1,n,x,96.5,x,x,n
CCOc1ccc(OCC)c(NC(=O)CN(c2ccc(OC)cc2)S(=O)(=O)c2c(C)noc2C)c1,n,n,57,n,n,n
COc1ccc2c(c1)C(=NNc1ccc(C(=O)O)cc1)c1cc(OC)ccc1-2,n,n,n,n,n,x
CC1(C)CC(=O)C(C(c2cccnc2)C2C(=O)CC(C)(C)CC2=O)C(=O)C1,n,n,n,n,n,x
CCOc1ccc(CN2CCN(c3ncnc4scc(-c5ccccc5)c34)CC2)cc1,n,n,87,n,n,n
SMILES,ABHD5 PLIN5 PPI,Rce1 inh,Exocytosis inh,M18AAP inhibitor,Platelet DG rel,Exocytosis CP01
COC1=CC(=Cc2c(N)n3nc(CC(=O)N4CCCCC4)sc3nc2=O)C=C(OC)C1=O,n,n,n,n,n,x
CC(C)NC(=O)c1ccccc1NS(=O)(=O)c1ccc(Br)s1,n,n,59.3,n,n,n
N/C(=N\OS(=O)(=O)c1ccc2ccccc2c1)c1ccncc1,n,n,n,n,n,x
CC1OC(OCC2OC(Oc3c(-c4ccc(O)cc4)oc4cc(O)cc(O)c4c3=O)C(O)C(O)C2O)C(O)C(O)C1O (stereo not given),n,x,n,n,n,x
COc1ccc(C(C)(C)C)cc1NS(=O)(=O)c1cccc2cccnc12,n,n,59.0,n,n,n
COc1ccc(CN2CCN(c3ncnc4scc(-c5ccc(F)cc5)c34)CC2)cc1,n,n,60,n,n,n
COc1cccc(/C=C2/SC(=S)N(CCCC(=O)Nc3ccc(O)cc3)C2=O)c1,n,n,n,n,n,x
